This note sets out measurements from PubChem BioAssay (Tox21).

Assay [1] in a line: qHTS assay to identify small molecule agonists of the TGF-beta/Smad signaling pathway (AID 1346859; active means well fitted activation curve with a large enough effect in the signal ratio in the repeat runs, not every such curve was filed as active; the % refers to the signal ratio; further: series mostly up to about 77 µM). The gist of the method:
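Read-out: fluorescence at 460 and 530 nm (405 nm excitation) after a 2 hr room-temperature incubation with beta-lactamase FRET substrate. SBE-bla HEK 293T cells had been treated with test compounds for 5 hr at 37 C.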

Assay [2] can be described thus: Human pregnane X receptor (PXR) small molecule agonists, qHTS cell viability counter screen (AID 1346977). Further: nearly all actives have a fitted effect of over 50% in size. The gist of the method: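 Fluorescence read-out (CellTiter-Fluor) of viability in PXR-Luc HepG2 cells, multiplexed with the luciferase agonist read. Compounds in DMSO added after 5hr plating; 24hr total exposure at 37C, 5% CO2.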
Assay [3] in a line: Caspase-3/7 induction in HepG2 cells by small molecules, qHTS assay (AID 1346978). Further: nearly all actives have a fitted effect of over 15% in size. The gist of the method: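 Wild-type HepG2 cells (2,000/well) were settled 5 h at 37 C, 5% CO2, then exposed to compounds in DMSO for 17 h. Caspase-3/7 activity was read by luminescence 30 min after adding Caspase-Glo 3/7 reagent at room temperature.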
Assay [4] can be described thus: Caspase-3/7 induction in CHO-K1 cells by small molecules, qHTS cell viability counter screen (AID 1346979). Further: nearly all actives have a fitted effect of over 35% in size. The gist of the method:
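CHO-K1 wt, 1,500 cells/well; 5hr pre-incubation 37C/5% CO2; compound pin transfer (DMSO); 16hr exposure; CellTiter-Fluor added, 1hr, fluorescence read.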

A short description of assay [5]: Caspase-3/7 induction in CHO-K1 cells by small molecules, qHTS assay (AID 1346980). Further: nearly all actives have a fitted effect of over 15% in size. The gist of the method:
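Wild-type cells were seeded at 1,500 per well and settled 5 hr at 37 C, 5% CO2, then exposed to DMSO-dissolved compounds for 17 hr. Caspase-Glo 3/7 reagent was added, and luminescence was read after 30min at room temperature.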

The nature of assay [6]: Caspase-3/7 induction in HepG2 cells by small molecules, qHTS cell viability counter screen (AID 1346981). Further: series mostly up to about 92 µM; nearly all actives have a fitted effect of over 30% in size. The gist of the method: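 Fluorescence read-out of live-cell protease activity (CellTiter-Fluor) after 1 hr with reagent. This was measured in the same wells as the caspase-3/7 luminescence, on HepG2 cells exposed to DMSO-dissolved compounds for 16 hr at 37 C.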
Assay [7] deals with Cytochrome P450 2C19 (Homo sapiens) (UniProt P33261). In words: Cytochrome P450 Family 2 Subfamily C Member 19 (CYP2C19) small molecule antagonists: luciferase reporter qHTS assay (AID 1671197). Further: nearly all actives have a fitted effect of over 65% in size. Further: potency means the concentration at half of the fitted maximal effect. On activity change, negative = inhibition: series mostly up to about 120 µM. The gist of the method:
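CYP2C19 P450-Glo, 1536-well qHTS. Cpd + enzyme/proluciferin substrate 10 min RT; + NADPH regen, 37C 1 h; stop with luciferin detection reagent, 20 min RT, luminescence (RLU). Pos ctrl ketoconazole.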

Assay [8] addresses Cytochrome P450 2C9 (Homo sapiens) (UniProt P11712). In words: Cytochrome P450 Family 2 Subfamily C Member 9 (CYP2C9) small molecule antagonists: luciferase reporter qHTS assay (AID 1671198). Further: nearly all actives have a fitted effect of over 50% in size. Further: potency means the concentration at half of the fitted maximal effect. On activity change, negative = inhibition: series mostly up to about 120 µM. The gist of the method:
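CYP2C9 activity was measured with a P450-Glo proluciferin substrate. Enzyme–substrate mix was held with compound for 10 min at room temperature, then NADPH regeneration solution was added for 1 h at 37C. Luciferin product was read as luminescence.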

In assay [9] the target is Cytochrome P450 1A2 (Homo sapiens) (UniProt P05177). In words: Cytochrome P450 Family 1 Subfamily A Member 2 (CYP1A2) small molecule antagonists: luciferase reporter qHTS assay (AID 1671199). Further: nearly all actives have a fitted effect of over 50% in size. Further: potency means the concentration at half of the fitted maximal effect. On activity change, negative = inhibition: series mostly up to about 120 µM. The gist of the method:
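Luminescence readout (relative luminescence units) after luciferin detection reagent, 20 min RT. Preceded by 1 h room-temperature CYP1A2 reaction with NADPH regeneration solution following 10 min compound preincubation with enzyme and proluciferin substrate. Furafylline positive control.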

The target in assay [10] is Voltage-gated inwardly rectifying potassium channel KCNH2 (Homo sapiens) (UniProt Q12809). Put plainly: Human Ether-a-go-go-Related Gene (hERG) channel small molecule antagonists: fluorescence cell-based qHTS assay (AID 1671200).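 Further: hERG-expressing U2OS cells given a thallium stimulus after FluxOR II dye loading; series mostly up to about 77 µM; nearly all actives have a fitted effect of over 50% in size.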 The gist of the method: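 Read-out: thallium influx as a surrogate for potassium, tracked as fluorescence (480 nm ex/540 nm em) every second for 2 min after Stimulus Buffer addition in dye-loaded hERG-U2OS cells.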

The target in assay [11] is Cytochrome P450 3A4 (Homo sapiens) (UniProt P08684). Put plainly: Cytochrome P450 Family 3 Subfamily A Member 4 (CYP3A4) small molecule antagonists: luciferase reporter qHTS assay (AID 1671201). Further: nearly all actives have a fitted effect of over 50% in size. Further: potency means the concentration at half of the fitted maximal effect. On activity change, negative = inhibition: series mostly up to about 120 µM. The gist of the method:
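Luminescent readout (RLU) proportional to CYP3A4 activity, from luciferin generated off a proluciferin substrate. Enzyme–substrate mix plus compound 10 min at room temp, NADPH regeneration 1 h, detection reagent 20 min.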

Assay [12] addresses Thyrotropin-releasing hormone receptor (Homo sapiens) (UniProt P34981). Put plainly: qHTS assay to identify small molecule antagonists of the thyrotropin-releasing hormone receptor (TRHR) signaling pathway (AID 1346877; active means well fitted inhibition curve with a large enough effect in the repeat runs, not every such curve was filed as active; further: series mostly up to about 51 µM). The gist of the method: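 HEK293/TRHR cells, 18 h, 37 °C; Ca2+ dye 2 h; cpd 5 min RT; TRH 1 nM final; fluorescence read 3 min, 1 s intervals; 15 concs, triplicate.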

For assay [13] the target is unchanged. Put plainly: qHTS assay to identify small molecule agonists of the thyrotropin-releasing hormone receptor (TRHR) signaling pathway (AID 1346891; calls by dose curve;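 further: HEK293 cells expressing TRHR with calcium dye readout; series mostly up to about 58 µM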). The gist of the method:
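HEK293/TRHR cells, 1500 per well, 18 h 37 °C; Ca dye 2 h 37 °C; pin-tool compound addition (agonist mode); kinetic fluorescence 3 min, 1 s reads; 15 concentrations, triplicate.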

Assay [14] concerns the target Nuclear receptor subfamily 1 group I member 2 (Homo sapiens) (UniProt O75469). In words: Human pregnane X receptor (PXR) small molecule agonists, qHTS assay (AID 1346982). Further: nearly all actives have a fitted effect of over 35% in size. Further: potency means the concentration at half of the fitted maximal effect. The gist of the method: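 HepG2 PXR-Luc reporter line, 5% charcoal-stripped FBS; 5 hr pre-incubation, compound (DMSO) 24 hr at 37 C/5% CO2; ONE-Glo 30 min RT; luminescence read-out.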
Assay [15] addresses Cytochrome P450 2D6 (Homo sapiens) (UniProt P10635). In words: Cytochrome P450 Family 2 Subfamily D Member 6 (CYP2D6) small molecule antagonists: luciferase reporter qHTS assay (AID 1671196). Further: nearly all actives have a fitted effect of over 50% in size. Further: potency means the concentration at half of the fitted maximal effect. On activity change, negative = inhibition: series mostly up to about 120 µM. The gist of the method:
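Luminogenic proluciferin substrate, CYP2D6 enzyme; 10 min RT preincubation with compound, NADPH regeneration system added, 1 h RT. Stop/detection reagent, 20 min RT, luminescence read (RLU). Signal proportional to CYP activity.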

The target in assay [16] is Nuclear receptor subfamily 1 group I member 2 (Rattus norvegicus) (UniProt Q9R1A7). Put plainly: Rat pregnane X receptor (rPXR) activation by small molecules, qHTS assay (AID 1346983). Further: nearly all actives have a fitted effect of over 20% in size. As to conditions: rPXR luciferase reporter cells, One-Glo luminescence, 24 h; max activation: active compounds read high. The gist of the method:
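Cell-based rPXR luciferase reporter assay, 2,000 cells per well, rested 5hr at 37 C before compound addition in DMSO, then 24 hr at 37 C. One-Glo reagent was added and luminescence read after 30 min at room temperature.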

The target in assay [17] is Nuclear receptor subfamily 1 group I member 2 (Homo sapiens) (UniProt O75469). In words: CYP3A4 induction through human pregnane X receptor (PXR) by small molecules, qHTS assay (AID 1346984). Further: nearly all actives have a fitted effect of over 40% in size. The gist of the method: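 HepG2-derived DPX-2 line carrying PXR plus a CYP3A4-promoter luciferase reporter; cells plated 5 hr, compound-exposed 24 hr at 37C. CYP3A4 activity probed with 3uM (final) Luciferin-IPA for 3hr, then luciferase read after One-Glo.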

The target is the same in assay [18]. In words: Human pregnane X receptor (PXR) activation by small molecules, qHTS assay (AID 1346985). Further: nearly all actives have a fitted effect of over 40% in size. The gist of the method: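 DPX-2 cells (HepG2 co-transfected with a PXR response element and a CYP3A4-promoter luciferase construct) were seeded at 2,000 per well, rested 5 hr at 37C, then exposed to DMSO-dissolved compounds for 24 hr. Activation was read as luciferase luminescence.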

A number with no mark means an inactive call. Records with an inconclusive call do not appear. Active and inactive are the calls of the source. Unless noted, the call rests on the fitted dose curve; in most records, active means well fitted curve in the direction sought with a large enough effect in the repeat runs; inconclusive means weak or mixed curves; inactive means no such curve, though single readings can be large; an effect the other way counts as inactive or inconclusive.
On the % scale 0 is the no-effect control and ±100 the full control effect.

Chain of Cytochrome P450 3A4 (Homo sapiens) (P08684 whole entry, looked up): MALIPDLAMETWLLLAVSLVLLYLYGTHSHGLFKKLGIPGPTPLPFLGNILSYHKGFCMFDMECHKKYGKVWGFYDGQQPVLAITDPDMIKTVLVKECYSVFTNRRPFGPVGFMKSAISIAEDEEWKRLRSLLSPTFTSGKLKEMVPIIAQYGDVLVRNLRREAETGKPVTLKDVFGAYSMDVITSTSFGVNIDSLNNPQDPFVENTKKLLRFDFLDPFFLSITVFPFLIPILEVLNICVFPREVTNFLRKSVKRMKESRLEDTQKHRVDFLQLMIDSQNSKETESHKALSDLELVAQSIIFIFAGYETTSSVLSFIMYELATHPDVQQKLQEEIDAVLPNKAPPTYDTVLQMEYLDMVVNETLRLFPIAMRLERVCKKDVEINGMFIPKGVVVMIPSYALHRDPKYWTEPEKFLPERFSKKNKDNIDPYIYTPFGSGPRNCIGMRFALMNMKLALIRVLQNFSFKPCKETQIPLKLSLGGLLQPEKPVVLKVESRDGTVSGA
Chain of Thyrotropin-releasing hormone receptor (Homo sapiens) (P34981 whole entry, looked up): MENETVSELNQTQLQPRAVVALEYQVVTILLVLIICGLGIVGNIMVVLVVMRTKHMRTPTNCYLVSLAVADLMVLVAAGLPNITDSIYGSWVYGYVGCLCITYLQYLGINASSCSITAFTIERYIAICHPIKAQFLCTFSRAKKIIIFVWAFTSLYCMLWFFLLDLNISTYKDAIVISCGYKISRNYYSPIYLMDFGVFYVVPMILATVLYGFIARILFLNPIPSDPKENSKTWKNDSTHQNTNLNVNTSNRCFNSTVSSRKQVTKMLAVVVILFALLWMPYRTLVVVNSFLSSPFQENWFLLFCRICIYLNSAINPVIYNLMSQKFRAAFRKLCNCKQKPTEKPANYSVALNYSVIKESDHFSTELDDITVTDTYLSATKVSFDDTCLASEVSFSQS
Chain of Cytochrome P450 2D6 (Homo sapiens) (P10635 whole entry, looked up): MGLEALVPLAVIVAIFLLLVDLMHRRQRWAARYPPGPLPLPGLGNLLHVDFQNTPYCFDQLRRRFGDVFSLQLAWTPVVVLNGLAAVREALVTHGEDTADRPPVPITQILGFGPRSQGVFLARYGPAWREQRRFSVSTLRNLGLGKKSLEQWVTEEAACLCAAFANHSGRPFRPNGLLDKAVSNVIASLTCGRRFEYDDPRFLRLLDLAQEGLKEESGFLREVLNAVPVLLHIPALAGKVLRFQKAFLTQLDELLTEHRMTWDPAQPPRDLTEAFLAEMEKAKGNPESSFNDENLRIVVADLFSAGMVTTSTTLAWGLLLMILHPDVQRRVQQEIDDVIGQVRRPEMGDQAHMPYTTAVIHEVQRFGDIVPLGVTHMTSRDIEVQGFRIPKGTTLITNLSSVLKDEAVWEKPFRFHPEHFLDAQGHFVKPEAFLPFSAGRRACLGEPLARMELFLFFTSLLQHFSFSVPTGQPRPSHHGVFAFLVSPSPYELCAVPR
Chain of Cytochrome P450 2C19 (Homo sapiens) (P33261 whole entry, looked up): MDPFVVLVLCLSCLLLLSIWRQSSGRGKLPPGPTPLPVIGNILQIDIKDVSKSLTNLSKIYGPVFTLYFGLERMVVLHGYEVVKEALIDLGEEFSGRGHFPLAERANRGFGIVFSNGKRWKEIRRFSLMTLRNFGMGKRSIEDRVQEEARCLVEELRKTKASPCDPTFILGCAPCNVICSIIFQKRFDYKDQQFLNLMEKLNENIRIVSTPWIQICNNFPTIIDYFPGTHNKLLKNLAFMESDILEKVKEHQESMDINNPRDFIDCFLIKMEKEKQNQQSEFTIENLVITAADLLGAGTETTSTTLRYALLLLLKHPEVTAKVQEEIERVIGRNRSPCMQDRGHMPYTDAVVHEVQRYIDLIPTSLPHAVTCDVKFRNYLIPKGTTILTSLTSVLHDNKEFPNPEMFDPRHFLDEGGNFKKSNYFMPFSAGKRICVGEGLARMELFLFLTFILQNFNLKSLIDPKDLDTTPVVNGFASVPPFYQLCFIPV
Chain of Voltage-gated inwardly rectifying potassium channel KCNH2 (Homo sapiens) (Q12809 whole entry, looked up): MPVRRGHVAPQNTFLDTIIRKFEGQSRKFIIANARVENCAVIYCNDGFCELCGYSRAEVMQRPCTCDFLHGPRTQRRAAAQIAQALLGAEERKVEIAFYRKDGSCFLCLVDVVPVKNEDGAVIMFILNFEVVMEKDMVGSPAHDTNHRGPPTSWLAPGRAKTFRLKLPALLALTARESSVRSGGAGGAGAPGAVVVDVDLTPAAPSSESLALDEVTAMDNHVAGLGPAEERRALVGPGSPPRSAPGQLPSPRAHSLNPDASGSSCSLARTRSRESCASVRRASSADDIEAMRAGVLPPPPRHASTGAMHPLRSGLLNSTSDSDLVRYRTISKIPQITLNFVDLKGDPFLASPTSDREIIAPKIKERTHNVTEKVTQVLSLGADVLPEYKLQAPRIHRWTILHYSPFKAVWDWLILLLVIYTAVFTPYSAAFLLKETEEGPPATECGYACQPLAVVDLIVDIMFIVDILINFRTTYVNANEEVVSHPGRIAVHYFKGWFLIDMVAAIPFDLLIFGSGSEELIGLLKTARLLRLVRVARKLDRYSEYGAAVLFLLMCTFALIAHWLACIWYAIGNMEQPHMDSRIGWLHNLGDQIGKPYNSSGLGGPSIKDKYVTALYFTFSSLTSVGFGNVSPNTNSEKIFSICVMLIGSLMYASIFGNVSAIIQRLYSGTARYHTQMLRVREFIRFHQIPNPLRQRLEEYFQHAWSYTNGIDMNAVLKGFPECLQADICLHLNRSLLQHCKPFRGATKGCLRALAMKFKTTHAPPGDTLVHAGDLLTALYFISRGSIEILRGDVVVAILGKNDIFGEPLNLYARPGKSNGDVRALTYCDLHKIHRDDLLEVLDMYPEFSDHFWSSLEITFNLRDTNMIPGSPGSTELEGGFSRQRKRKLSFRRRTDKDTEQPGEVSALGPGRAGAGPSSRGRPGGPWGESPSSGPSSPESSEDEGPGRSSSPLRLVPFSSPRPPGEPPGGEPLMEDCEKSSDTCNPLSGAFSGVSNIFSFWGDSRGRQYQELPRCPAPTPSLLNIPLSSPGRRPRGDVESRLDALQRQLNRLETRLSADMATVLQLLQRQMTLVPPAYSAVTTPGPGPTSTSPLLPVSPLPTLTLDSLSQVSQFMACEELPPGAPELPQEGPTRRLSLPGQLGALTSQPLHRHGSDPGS
Chain of Cytochrome P450 2C9 (Homo sapiens) (P11712 whole entry, looked up): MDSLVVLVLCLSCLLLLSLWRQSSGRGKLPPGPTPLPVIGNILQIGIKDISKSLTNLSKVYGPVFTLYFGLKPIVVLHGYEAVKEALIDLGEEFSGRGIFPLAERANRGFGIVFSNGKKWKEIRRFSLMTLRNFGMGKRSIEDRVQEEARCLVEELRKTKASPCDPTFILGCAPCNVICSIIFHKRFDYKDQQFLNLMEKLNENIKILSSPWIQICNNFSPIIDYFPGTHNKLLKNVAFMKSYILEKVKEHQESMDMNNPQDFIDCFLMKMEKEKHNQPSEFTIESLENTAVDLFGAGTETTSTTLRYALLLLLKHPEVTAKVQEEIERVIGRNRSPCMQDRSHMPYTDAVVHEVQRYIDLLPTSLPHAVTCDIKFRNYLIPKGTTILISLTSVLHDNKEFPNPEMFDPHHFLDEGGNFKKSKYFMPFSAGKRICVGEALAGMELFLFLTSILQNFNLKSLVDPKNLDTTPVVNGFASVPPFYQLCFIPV
Chain of Cytochrome P450 1A2 (Homo sapiens) (P05177 whole entry, looked up): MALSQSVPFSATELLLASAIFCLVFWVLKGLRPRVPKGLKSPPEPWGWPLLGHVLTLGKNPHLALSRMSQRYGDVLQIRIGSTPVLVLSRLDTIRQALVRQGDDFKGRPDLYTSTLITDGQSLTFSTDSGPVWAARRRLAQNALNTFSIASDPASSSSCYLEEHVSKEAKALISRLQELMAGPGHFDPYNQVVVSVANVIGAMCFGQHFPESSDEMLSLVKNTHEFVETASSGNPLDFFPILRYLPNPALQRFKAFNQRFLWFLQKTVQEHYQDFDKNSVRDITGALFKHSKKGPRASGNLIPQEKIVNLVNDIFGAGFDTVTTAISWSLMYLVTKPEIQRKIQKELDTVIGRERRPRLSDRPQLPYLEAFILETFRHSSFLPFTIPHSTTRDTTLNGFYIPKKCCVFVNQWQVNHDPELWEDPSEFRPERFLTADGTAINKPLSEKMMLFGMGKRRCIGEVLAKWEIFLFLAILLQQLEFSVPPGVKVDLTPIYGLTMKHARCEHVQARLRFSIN
Chain of Nuclear receptor subfamily 1 group I member 2 (Homo sapiens) (O75469 whole entry, looked up): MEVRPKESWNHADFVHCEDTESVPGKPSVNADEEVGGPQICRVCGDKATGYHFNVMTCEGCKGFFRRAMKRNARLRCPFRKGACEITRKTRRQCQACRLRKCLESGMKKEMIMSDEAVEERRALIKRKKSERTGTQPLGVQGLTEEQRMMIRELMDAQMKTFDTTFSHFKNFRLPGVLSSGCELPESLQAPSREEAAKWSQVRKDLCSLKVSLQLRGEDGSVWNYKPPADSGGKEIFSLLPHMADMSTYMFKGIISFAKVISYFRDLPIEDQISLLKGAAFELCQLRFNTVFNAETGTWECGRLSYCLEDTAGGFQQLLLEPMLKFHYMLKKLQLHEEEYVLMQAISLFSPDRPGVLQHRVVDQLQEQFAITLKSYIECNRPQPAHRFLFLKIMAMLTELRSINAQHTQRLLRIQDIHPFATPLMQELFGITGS
Chain of Nuclear receptor subfamily 1 group I member 2 (Rattus norvegicus) (Q9R1A7 whole entry, looked up): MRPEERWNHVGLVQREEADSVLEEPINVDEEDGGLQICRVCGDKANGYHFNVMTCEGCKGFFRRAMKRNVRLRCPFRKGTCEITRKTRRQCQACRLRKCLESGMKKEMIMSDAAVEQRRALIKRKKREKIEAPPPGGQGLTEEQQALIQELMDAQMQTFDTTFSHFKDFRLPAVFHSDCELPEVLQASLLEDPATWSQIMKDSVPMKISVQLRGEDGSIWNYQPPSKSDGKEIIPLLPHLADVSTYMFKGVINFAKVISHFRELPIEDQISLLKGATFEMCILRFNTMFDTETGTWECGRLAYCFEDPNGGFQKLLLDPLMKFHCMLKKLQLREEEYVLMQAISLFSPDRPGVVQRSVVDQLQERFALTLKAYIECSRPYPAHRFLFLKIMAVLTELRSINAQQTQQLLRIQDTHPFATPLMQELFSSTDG

As to `CCCCC(CC)COC(=O)CC#N` (stereo not given), the call in assay [1], in assay [2], in [3], in assay [5] and in [6] was inactive. For the same compound, the Potency entry in [4] and in [10] was “inactive” each time. Besides, the Potency was 39.9 µM (active) in [7], 31.7 µM (active) in [8], 35.6 µM (active) in assay [9] and 39.9 µM (active) in assay [11].
As to `N#CC1(N)CCCCC1`, the call in assay [12], in assay [2], in assay [3], in assay [5] and in assay [6] was inactive. Also, the Potency entry in assay [13], in [4], in [14], in assay [15], in assay [7] and in assay [8] was “inactive” in each case. In addition, the Potency entry in [9], in [10] and in [11] was “inactive” in each case.
With `Clc1ccc2c(c1)Nc1ccccc1S2`, the outcome in assay [1], in assay [2], in assay [5] and in assay [6] was inactive. Also, the Potency entry in assay [4], in [15], in [10] and in assay [11] was “inactive” throughout. Further, the Potency in assay [14] was 33.5 µM (active); in [7], 3.89 µM (active); in [9], 0.347 µM (active).
Take `CC(C)OC(=O)C(C(=O)OC(C)C)=C1SC=CS1`: the outcome in assay [12], in assay [2], in assay [3], in assay [5], in [6] and in assay [17] was inactive. The call in assay [18] was inactive. Further, the Potency entry in [13], in assay [4], in assay [15] and in assay [10] was “inactive” each time. Also, the Potency is 26.6 µM (active) in assay [14], 34.7 µM (active) in [7] and 13.8 µM (active) in [9]. In addition, the max activation in assay [16] was 6.37%.
On to `CCCCCCCCCCCCCCCC/C=C/C1CC(=O)OC1=O` (stereo not given), for which the call in assay [1], in [2], in assay [3], in assay [5] and in [6] was inactive. The Potency result in assay [4] and in assay [10] was “inactive” throughout. The Potency in assay [7] is 27.4 µM (active); in assay [11], 15.4 µM (active).
`CCCC(C)C(O)CC` (stereo not given): the call in [1], in assay [2], in assay [5] and in assay [6] was inactive. For the same compound, the Potency entry in assay [4], in [14], in [15], in [7], in assay [8] and in assay [9] was “inactive” each time. For the same compound, the Potency entry in assay [10] and in [11] was “inactive” each time.
`CN(C)c1ccncc1`: the compound was called inactive in [1], in assay [2], in assay [3], in [5] and in assay [6]. Besides, the Potency entry in assay [4], in [7], in assay [8], in assay [9], in assay [10] and in [11] was “inactive” each time. Moreover, in assay [15], the Potency was 31.7 µM (active).
Take `CCCCCCCCCCCCCCCCN(C)C`: the activation in [1] was 0.329% [at 6.97 µM]. The activity change, negative = cytotoxicity in assay [2] was 1.81% [at 8.39 µM]; in [4] it was -2.77% [at 8.39 µM]; in assay [6] it was -1.8% [at 8.39 µM]. Moreover, the caspase activation in assay [3] is 0.737% [at 8.39 µM]. For the same compound, the caspase-3/7 activation in assay [5] was -0.483% [at 8.39 µM]. In addition, the Potency in [15] is 3.19 µM (active). Also, the activity change, negative = inhibition in assay [8] is -0.0403% [at 10.5 µM]; in assay [10], -6.11% [at 6.97 µM]; in [11], -0.256% [at 10.5 µM].
For the compound `COc1cc(C(=O)NC2CCCNC2)cc(OC)c1OC` (stereo not given), the result in assay [1], in assay [2], in [3], in assay [5] and in [6] was inactive. The Potency result in assay [4], in [15], in [7], in [10] and in assay [11] was “inactive” each time. In [9], the Potency is 15.5 µM (active).
